Screening results deposited in PubChem by Broad Institute.
Most compounds without a hit are left out; they make up all but 1.2% or so of the library.
PrP UTR inh = suppresses PrP 5' UTR mRNA reporter expression; cell-based PrP 5' UTR mRNA reporter, plate reader; inhibition, % (no concentration beside the values); 340,000 compounds, 0.35% hits; AID 488862; in the data active = inhibition above about 52%
FadD28 binding = blocks FadD28 binding to the bisubstrate probe | 360,000 compounds, 0.22% hits | fluorescence polarization | AID 588549 | inhibition, % at 12.5 µM; in the data active = inhibition above about 8.5%, passing the limit was not always enough
TcdB inh = TcdB glycohydrolase inhibition; TcdB glycohydrolase enzymatic assay, plate reader; inhibition, % at 9.99 µM; 350,000 compounds, 0.24% hits; AID 652162; in the data active = inhibition above about 10%
Mtb BioA inh = BioA (M. tuberculosis) enzyme inhibition. purified M. tuberculosis BioA enzyme, plate reader. inhibition, % at 9.99 µM. 360,000 compounds, 0.096% hits. AID 602481; in the data active = inhibition above about 40%
PfHsp40 yeast = rescue of PfHsp40-mediated yeast toxicity; growth rescue, % at 12.5 µM; 340,000 compounds, 0.68% hits; S. cerevisiae expressing PfHsp40, growth rescue, ATP luminescence; in the data active = growth rescue above about 28%, passing the limit was not always enough;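 note: yeast W303a lacking pdr1 and pdr3 grown in galactose medium; growth measured after three days at 30 °C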
Yp Topo-I inh = blocks Yersinia pestis topoisomerase I activity | activity, % at 10 µM | 360,000 compounds, 0.064% hits | Y. pestis Topo-I cleavage product accumulation, plate reader; in the data active = activity above about 50%, passing the limit was not always enough
Hits are given with their value; - = inactive; . = no result given; ! = not active in a repeat.

SMILES | PrP UTR inh | FadD28 binding | TcdB inh | Mtb BioA inh | PfHsp40 yeast | Yp Topo-I inh
O=C(O)c1cc(-c2ccccc2Cl)n(-c2cccc(Cl)c2)n1 | - | - | 13 | - | - | -
COc1ccccc1CNC(=O)C[C@H]1CC[C@@H]2[C@H](COC[C@@H](O)CN2C(=O)Nc2ccccc2)O1 | . | . | - | - | . | .
CCn1c2ccc(C)cc2c2nc3cc(C(=O)O)ccc3nc21 | - | - | . | . | 312 | -
C[C@H]1CN([C@@H](C)CO)C(=O)c2cc(NS(=O)(=O)c3ccccc3)ccc2O[C@@H]1CN(C)S(=O)(=O)c1cccs1 | . | . | - | - | . | .
CCOC(=O)c1sc(NC(=O)CN2CC(C)OC(C)C2)nc1C (stereo not given) | - | - | - | - | - | -
O=C(C[C@@H]1C[C@H]2c3cc(NC(=O)Nc4ccccc4F)ccc3O[C@H]2[C@@H](CO)O1)NCC1CC1 | . | . | - | - | . | .
COc1cccc(-c2sc3ccc(OC)cc3c2-c2ccc(OCCN(C)C)cc2)c1 | - | - | - | - | 31 | -
CC(NC(=O)c1ccc(Br)cc1)c1ccc2c(c1)CCCC2 (stereo not given) | - | - | . | - | 137 | -
C[n+]1c(-c2ccccc2)cc2c(=Cc3ccccc3)c3ccccc3n21 | - | - | - | . | 170 | -
CC(C)NC(=S)NC(=O)c1ccc(-c2ccccc2)cc1 | - | - | - | . | 59 | -
C[C@H]1COC(=O)[C@H](Cc2ccc(F)cc2)C/C=C\C[C@@H](CC(=O)N(CCO)Cc2ccccc2)C(=O)N1 | - | - | - | - | 55 | -
Cc1ccc(SCCC(=O)N/N=C/c2cccnc2)cc1 | - | - | 10 | . | - | -
O=C(Nc1cccc(Oc2ccc(C(=O)O)c(C(=O)O)c2)c1)c1ccc(-c2ccccc2)cc1 | - | 29 | - | - | - | -
COc1ccccc1-c1ccc2c(c1)O[C@@H](CN(C)C(=O)c1cccnc1)[C@@H](C)CN([C@H](C)CO)S2(=O)=O | . | . | - | - | . | .
O=C(N[C@@H]1CC[C@H](CCNS(=O)(=O)c2cccc(Cl)c2)O[C@H]1CO)c1ccccc1 | . | . | - | . | . | .
CCN1CCN(Cc2ccc(NC(=O)c3ccc(C)c(NC(=O)C(=O)c4c[nH]c5ccccc45)c3)cc2C(F)(F)F)CC1 | - | 55! | - | - | - | -
Cc1cc(C)cc(NC(=O)CN(C)S(=O)(=O)c2cnc[nH]2)c1 | - | - | . | - | - | -
CCCC(=O)N1CC2(CN(S(=O)(=O)CC)C2)c2c(n(C)c3cc(OC)ccc23)[C@H]1CO | . | . | - | . | . | .
Cc1ccc(C)c(S(=O)(=O)N2CCN(Cc3ccc(O)c4ncccc34)CC2)c1 | - | - | - | . | 323 | -
O=C(O)C/C(=C\c1cccc(NC(=O)c2ccccc2Cl)c1)c1nc2ccccc2s1 | - | - | - | - | 28 | -
O=C(COc1ccc2ccccc2c1)Nc1cccc(C(=O)Nc2ccccc2C(=O)O)c1 | - | - | . | . | 37.1 | -
COc1ccccc1-c1cn[nH]c1-c1ccc(O)cc1O | - | - | 14 | - | - | -
CCOC(=O)c1ccc(N2C(=O)c3n[nH]c(C)c3C2c2ccc(OC)cc2)cc1 (stereo not given) | - | - | . | - | - | -
CCc1c(O)nc(SCC(=O)Nc2nc3ccccc3s2)n(-c2ccccc2)c1=O | - | 14 | - | - | - | -
COc1ccc(-c2ccc3c(c2)[C@H]2[C@H](CCN2C(=O)CN2CCOCC2)[C@@H](CO)N3)cc1 | . | . | 15 | - | . | .
SMILES | PrP UTR inh | FadD28 binding | TcdB inh | Mtb BioA inh | PfHsp40 yeast | Yp Topo-I inh
Cc1ccc(-n2ncc3c2CC(C)(C)CC3NC(=O)c2c(C)noc2C)cc1 (stereo not given) | - | - | - | - | 91 | -
Cc1cccc(OP(=O)(Nc2cccnc2)Oc2cccc(C)c2)c1 | - | - | . | . | - | -
CCOc1ccc(C(Nc2cccnc2)c2cc(Cl)c3cccnc3c2O)cc1 (stereo not given) | - | - | - | . | 92 | -
COC(=O)c1ccc(COc2ccc(/C=N/NC(N)=S)cc2)o1 | . | 51 | - | - | . | -
CC(C(=O)O/N=C(\N)c1ccccn1)c1ccc([N+](=O)[O-])cc1 (stereo not given) | - | - | - | - | - | -
C[C@H](O)C#Cc1cnc2c(c1)C(=O)N([C@@H](C)CO)C[C@@H](C)[C@H](CN(C)C(=O)c1ccccc1)O2 | . | . | - | - | . | .
O=C(NC1CC1)c1cccc(Nc2ccc(-c3ccc4c(c3)OCCO4)nn2)c1 | - | - | . | - | - | -
O=C(NC1CCCC1)N1CC(=O)N2[C@@H](CO)[C@H](c3ccc(/C=C/c4ccccc4)cc3)[C@@H]2C1 | . | . | - | . | . | .
CCCC(=O)Nc1ccc2c(c1)C(=O)N(C)C[C@H](OC)[C@H](C)CN(C(=O)CN(C)C)[C@@H](C)CO2 | . | . | - | - | . | .
CCCn1nc(NS(=O)(=O)c2cccc3nonc23)c2cc3cccc(C)c3nc21 | - | 9.9 | - | - | - | -
O=C(c1ccncc1)N1CC[C@@H]2[C@H](CO)Nc3ccc(-c4ccccc4)cc3[C@@H]21 | . | . | - | - | . | .
CC(=O)N(C)C[C@H]1Oc2ncc(-c3ccccc3C)cc2C(=O)N([C@H](C)CO)C[C@H]1C | . | . | - | - | . | .
COc1ccc(NC(=O)N(C)C[C@H]2Oc3ccc(NS(=O)(=O)c4ccc(Cl)cc4)cc3CC(=O)N([C@@H](C)CO)C[C@H]2C)cc1 | . | . | - | - | . | .
COc1ccc(-c2ccc3c(c2)[C@@H]2[C@@H](CCN2C(=O)CN2CCOCC2)[C@H](CO)N3)cc1 | . | . | 12 | - | . | .
CC(C)NC(=O)Nc1ccc2c(c1)C(=O)N([C@@H](C)CO)C[C@@H](C)[C@H](CN(C)S(=O)(=O)c1cn(C)cn1)OCCCC[C@@H](C)O2 | . | . | - | - | . | .
COc1ccc(OCC(=O)Nc2ccc(C(=O)Nc3ccccc3C(=O)O)cc2)cc1 | - | - | - | - | - | -
CCN(CC)c1ccc2cc(-c3nc4ccccc4n3C)c(=O)oc2c1 | - | - | . | . | - | -
CC1=C(C#N)c2nc(N)c(C#N)c(C)c2/C1=C\c1ccc(OCC(=O)O)c(Cl)c1 | - | 14 | - | . | - | -
O=C(COC(=O)c1ccc(Cl)nc1)Nc1ccc(S(=O)(=O)N2CCCC2)cc1 | - | - | - | . | - | -
Cc1ccc(O)c(N=Cc2cc(Cc3ccccc3)cc([N+](=O)[O-])c2O)c1 | - | - | - | . | 124.0 | -
CN1C(=O)NC(c2ccc(O)cc2)C2=C1CN(c1ccc(O)cc1)C2=O (stereo not given) | - | - | 19 | . | - | -
Cc1csc2nc(O)c(C(=O)NCCC3=CCCCC3)c(=O)n12 | - | - | - | - | - | -
CC(Oc1cccc(Cl)c1)C(=O)Nc1ccccc1N1CCCCC1 (stereo not given) | - | - | - | - | - | -
COc1ccc2c3c([nH]c2c1)[C@H](CO)N(C(=O)CN1CCOCC1)CC31CCN(CC2CCCC2)CC1 | . | . | - | . | . | .
CCCc1ccc(Oc2cn[nH]c2-c2ccc(O)cc2O)cc1 | - | - | . | - | 181 | -
